# Bioassay records: PubChem BioAssay, National Center for Advancing Translational Sciences (NCATS)
# VACV mCherry inh – inhibitors of vaccinia virus infection (mCherry reporter signal). Vaccinia virus mCherry reporter infection, fluorescence. Potency, µM (highest dose often 36.5 µM), for the others: at the top dose activity change, negative = inhibition, usual class: inhibitors. 0.63% of 310,000 active; calls by dose curve; tested in A549 cells; note: potency is the fitted concentration of half-maximal effect; nearly all actives have a fitted effect of over 35% in size
# Marburg entry inh – inhibitors of Marburg virus binding or cell entry; Marburg virus pseudotyped entry inhibition, cell reporter; Potency, µM (top dose mostly 37.8 µM), for inactives: at the highest dose activity change, negative = inhibition, actives largely listed as inhibitors; 1.8% of 300,000 active; calls by dose curve; tested in HEK293 cells; note: potency is the fitted concentration of half-maximal effect
# HCMV antiviral – human cytomegalovirus inhibition. HFF cells, HCMV-luciferase reporter, 72 h; stronger effect = lower value. activity change, negative = inhibition, % at 57.5 µM. 4.5% of 410,000 active. AID 1259415; in the data active = activity change below about -60%; inconclusive = no clear call, values can overlap the other calls; inactive = above about -39%
#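 Compounds were evaluated in HFFs infected with an HCMV luciferase reporter virus (MOI 1 PFU/cell). Luciferase in lysates collected 72 h post infection served as the replication measure.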
# FMDV inh – blocks foot and mouth disease virus; FMDV antiviral cell-based qHTS; 1.2% of 410,000 active; AID 1159524; Potency, µM (top dose mostly 57.9 µM), for inactives: top-dose activity change, negative = inhibition, actives largely listed as inhibitors; calls by dose curve; tested in HEK293T cells; note: read-out not given here; potency is the fitted concentration of half-maximal effect; nearly all actives have a fitted effect of over 45% in size
# VACV Venus inh – inhibitors of vaccinia virus (Venus reporter) | Vaccinia virus Venus reporter expression, fluorescence | Potency, µM (highest dose often 36.5 µM), inactives show top-dose activity change, negative = inhibition, most hits filed as inhibitors | 0.46% of 330,000 active | AID 720580; calls by dose curve; tested in A549 cells; note: potency is the fitted concentration of half-maximal effect; nearly all actives have a fitted effect of over 30% in size
# LASV entry inh – Lassa virus entry inhibition; AID 540256; 1.2% of 300,000 active; Potency, µM (top dose mostly 37.9 µM), for the others: at the top dose activity change, negative = inhibition, hits mostly inhibitors; Lassa virus pseudotype entry inhibition, cell reporter; calls by dose curve; tested in HEK293 cells; note: potency is the fitted concentration of half-maximal effect; nearly all actives have a fitted effect of over 50% in size
# * hit, by the source's call; i = inactive; ? = inconclusive; . = not tested or not shown; ! = not active in a repeat; [ ] = dose if it differs, or a comment. Rows were chosen to be rich in hits. Some 6.5% of all compounds tested hit in one or more screens of this group. % is set by controls: 0 for no effect and ±100 for the full control effect.
SMILES,VACV mCherry inh,Marburg entry inh,HCMV antiviral,FMDV inh,VACV Venus inh,LASV entry inh
O=C(CN(C(=O)CCC(=O)Nc1nccs1)c1cccc(F)c1)NCCc1ccccc1,-2%,5%[46.1 µM],-88*,-4%,-7%,?
CCC(=O)n1nc(-c2ccc(Cl)cc2)nc1N,.,.,10,21%,.,.
Cc1cc2ccccn2c1C(=O)c1cccc([N+](=O)[O-])c1,-15%,?,?,?,-11%,?
Cc1ccc2nccc(/C=C/c3ccc(N(C)C)cc3)c2c1,-24%,.,.,.,14%,.
CC(=O)Nc1nonc1-c1nnc(SCc2ccccc2C)n1C,-7%,7%[46.1 µM],5,-18%,-8%,-24%[46.1 µM]
Cn1c(=O)c2c(nc(-c3ccc(N(CCCl)CCCl)cc3)n2C)n(C)c1=O,?,?,-30,32µM*,-22%,?
COc1ccc(CC(=O)Nc2sc3c(c2C(=O)Nc2cccc(C)c2)CCCCC3)cc1,-9%[7.34 µM],.,47,29%,-9%[7.34 µM],-21%[46.1 µM]
CCOC(=O)c1sc(NNC(=O)c2ccc(C)cc2)nc1C,-23%[7.34 µM],-12%[46.1 µM],39,26%,-5%[7.34 µM],-27%
CCOC(=O)c1cc(-c2ccc(F)cc2)n(CCC(=O)NCc2ccc(C)cc2)c1C,-21%,.,0,16%,-9%,-30%[46.1 µM]
O=C1NC(=O)N(c2ccc3c(c2)OCO3)C(=O)/C1=C/c1cccs1,i,?,99,28µM*,20%,?
Cc1ccccc1CN1CC2=C(CCN(Cc3ccccc3)C2=O)N2CCN=C12,-25%,.,-99*,-20%,-8%,.
COc1cc(C(=O)NC2CCN(C)CC2)ccc1Nc1ncc2c(n1)N(CCc1ccccc1)CCC(=O)N2C,?,1%,-78*,0%,?,.
CC1=C(n2c(=O)c(-c3ccccc3)nc3ccccc32)C(=O)Nc2ccccc2N1,.,.,17,.,.,.
O=C(Nc1noc2ccccc12)c1ccc(F)cc1,-3%,?,107,?,-1%,13%[46.1 µM]
CCOC(=O)N1CCN(Cc2nc3cc(NC(=O)c4ccc(F)cc4)ccc3n2C(C)C)CC1,-26%[7.34 µM],?,-85*,?,-18%[7.34 µM],-25%[46.1 µM]
Cc1cc(Cl)ccc1NC(=O)C(=O)NCc1ccco1,-2%,.,16,48%,?,5%[46.1 µM]
Cc1ccc(S(=O)(=O)C=CS(=O)(=O)c2ccc(C)cc2)cc1,?,.,?,?,-21%,.
COC(=O)c1cccc(Nc2nn3c(=O)c4cc5c(cc4nc3s2)OCO5)c1,5%,28%[46.1 µM],7,-19%,8%,17%[46.1 µM]
Cc1ccc2nc(NC(=O)C3CCN(S(=O)(=O)c4cc([N+](=O)[O-])ccc4Cl)CC3)sc2c1,?,8.2µM*,-10,?,?,?
CCN1C(=S)SC(=O)C1=C1C=C(C)N(CCO)C(C)=C1,-1%,?,-68*,.,-17%,?
CCOc1ccc(/C=N/Nc2ccc(Cl)nn2)c(O)c1,?,2%[46.1 µM],-82*,16%,?,12%
O=C(NNC(=O)C12CC3CC(CC(C3)C1)C2)c1ccccn1,10µM*,10µM*,-107*,?,?,7.9µM*
Cc1ccc(O)c(C(CC(=O)NCC2(c3ccccc3)CCCC2)c2ccccc2)c1 (stereo not drawn),-19%,?,-99*,?,-11%,?
COc1cc2c(cc1OC)C(C)N(C(=O)c1cc3c(C)cc(C)cc3[nH]1)CC2 (stereo not drawn),i,3.2µM*,-30,-18%,-11%,?
CCOC(=O)COc1ccc(F)cc1C(=O)c1ccn2nc(-c3ccc(Cl)cc3)cc2n1,-4%,5%[46.1 µM],4,8%,-2%,9%[46.1 µM]
SMILES,VACV mCherry inh,Marburg entry inh,HCMV antiviral,FMDV inh,VACV Venus inh,LASV entry inh
CC(=O)Oc1ccc(C(=O)Nc2ccccc2NC(=O)c2ccc(OC(C)=O)cc2)cc1,.,.,-8,-22%,.,.
Cc1ncc(CO)c(/C=N/NC(=O)c2cc3c(s2)CCCC3)c1O,.,?,-66*,-6%,.,?
COc1cc2ncnc(NCCc3ccccc3)c2cc1OC,.,.,?,20µM*,.,.
CCc1ccc(CNC(=O)c2cnc3sc(N(CC)CC)nn3c2=O)cc1,i,.,?,-20%,-10%,?
Cc1cccc(-c2noc(CN(C3CCCCC3)S(=O)(=O)c3ccc(F)cc3)n2)c1,-4%,12%[46.1 µM],-39,10%,-9%,1%[46.1 µM]
Cn1cnnc1Sc1ccc(/C=C/C(=O)c2ccc(O)cc2)cc1[N+](=O)[O-],.,.,-101*,?,.,.
O=C(Nc1cccc(C(=O)O)c1)/C(=C\C=C\c1ccccc1)NC(=O)c1ccccc1,-1%,22%[46.1 µM],-104*,4%,-8%,13%[46.1 µM]
CN(C)CCC(=O)N1C/C(=C/c2ccccc2)C(=O)/C(=C\c2ccccc2)C1,8.9µM*,?,-98*,8.9µM*,11µM*,?
COC(=O)CCc1c(C)[nH]c(C(=O)OCc2ccccc2)c1C,-17%,-13%,0,27%,-7%,7.1µM*
CCOc1cccc(-c2c(C(=O)N/N=C(\C)c3ccccn3)nnn2-c2nonc2N)c1,.,.,-69*,-9%,.,.
Cc1cccc(NC(=O)c2sc3nc(-c4ccccc4)cn3c2C)c1C,-12%,.,2,28%,-11%,-13%[46.1 µM]
COc1ccc(-n2cc(CNC(C)c3ccncn3)c(-c3cccc(F)c3)n2)cc1 (stereo not drawn),-23%,?,?,-8%,-7%,-4%
O=c1c2ccccc2nc2n1CCN2Cc1ccc(Cl)cc1,-15%,?,-88*,.,?,-18%
Nc1ccn([C@@H]2O[C@H](CO)[C@@H](O)C2O)c(=O)n1 (stereo partly drawn),0.45µM*,?,-97*,-24%,-27%,?
COc1ccc(Cl)cc1NC(=O)Cn1c2ncccc2c(=O)n1-c1ccc(C)c(C)c1,-13%[7.34 µM],.,12,-11%,-17%[7.34 µM],12%[46.1 µM]
Cc1cccc(Cn2ncc(Cl)c(Cl)c2=O)c1,.,?,-94*,?,.,?
CCOC(=O)c1c(NC(C)=O)c2c3c(sc2n1Cc1ccc(Cl)cc1)CCCC3,-11%,24%[46.1 µM],-27,-4%,-11%,.
CCOC(=O)[C@]12Cc3ccccc3[C@H]1N(C(C)C)C(=O)c1ccccc12,?,.,-105*,18µM*,?,.
COc1ccc(NC(=O)c2ccc(-c3csc(C)n3)cc2)cc1,i,?,?,-7%,4%,?
CC1CCN(C(=O)Cn2cc(SCC(=O)NCc3ccccc3)c3ccccc32)CC1,-1%,.,-85*,-4%,-10%,1%[46.1 µM]
